HPGD block: inhibitors of human 15-hydroxyprostaglandin dehydrogenase (HPGD); P15428; purified HPGD, NADH fluorescence kinetic, PGE2 substrate; Potency, µM, inactives show top-dose activity change, negative = inhibition, usual class: inhibitors; 4.3% of 150,000 active; active means well fitted inhibition curve with a large enough effect, not every such curve was filed as active; inconclusive means small, poorly fitted or top-dose-only effect, or another doubt; inactive means no such curve, though single readings can be large or run the other way; further: potency means the concentration at half of the fitted maximal effect
Target sequence (P15428 whole entry, looked up): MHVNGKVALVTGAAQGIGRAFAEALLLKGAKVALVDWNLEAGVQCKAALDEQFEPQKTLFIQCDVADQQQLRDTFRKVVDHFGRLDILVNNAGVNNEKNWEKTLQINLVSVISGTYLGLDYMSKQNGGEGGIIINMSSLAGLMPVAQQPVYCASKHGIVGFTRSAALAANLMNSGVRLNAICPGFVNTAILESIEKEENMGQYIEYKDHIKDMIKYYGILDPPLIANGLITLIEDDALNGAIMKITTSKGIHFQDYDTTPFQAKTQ
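NADH formation kinetics: reaction with 30 uM PGE2 and 1 mM NAD+ (final), 20 nM enzyme, Tris-HCl pH 8 with Tween 20, after 15 min compound preincubation at room temperature. Fluorescence change, last versus first of five reads.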
ALOX12 inhib: inhibitors of human 12-lipoxygenase (ALOX12). P18054. purified 12-hLO, xylenol orange hydroperoxide absorbance. Potency, µM (titrated, usually from 57.1 µM), for inactives: top-dose activity change, negative = inhibition, usual class: inhibitors. 0.12% of 150,000 active; further: potency means the concentration at half of the fitted maximal effect; nearly all actives have a fitted effect of over 55% in size
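Hydroperoxide formation by human 12-lipoxygenase from 40 uM arachidonic acid was followed colorimetrically via ferric-xylenol orange complex, using the 573/405 nm absorbance ratio. Enzyme concentration was 150 nM, with 30 min reaction at room temperature.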
IMPase Li cell: membrane-permeable IMPase blocker, potentiated with lithium; Potency, µM (highest dose often 59.4 µM), inactives show at the top dose activity, negative = IMPase inhibition, hits mostly inhibitors; CHO-M1 cells, IP1 TR-FRET (IP-One), carbachol + lithium; 0.35% of 210,000 active;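 further: IP1 builds up when IMPase is blocked and the TR-FRET signal falls; potency means the concentration at half of the fitted maximal effect; plate controls were basal vehicle for no effect and high inhibitor control for full effect; nearly all actives have a fitted effect of over 50% in size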
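CHO-M1, 2000 cells/well, 16–30 h culture; cpd + low Li+, 30 min 37C; lysis with d2-IP1/Eu-anti-IP1 Ab, 10 min RT; TR-FRET 665/620 ratio and 620 channel; AC50 via Hill.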
PNC inhibitor: perinucleolar compartment assembly inhibition | 3.1% of 140,000 active | PC3M PTB-GFP, PNC prevalence imaging, 16 h; active compounds read low | activity change (PNC), negative = inhibition, % at 10 µM;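 active means readout at or below -70, meaning at least 70% loss of cells showing the perinucleolar compartment, a nuclear body marking cancer cells; inconclusive means readout between -30 and a set limit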;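 further: plate controls were DMSO wells for no effect and camptothecin positive control wells for full effect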
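Compounds are pinned in duplicate onto adhered PC3M cells stably expressing GFP-tagged PTB and incubated 16 h at 37 C. Cells are then fixed, nuclei stained with Hoechst, and PNC-positive cells counted.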
ALDH1A1 inh: ALDH1A1 (human) enzyme inhibition. Potency, µM (top dose mostly 75.3 µM), for inactives: at the highest dose activity, negative = inhibition, actives largely listed as inhibitors. P00352. 7.3% of 220,000 active. Purified ALDH1A1, NADH fluorescence, propionaldehyde substrate; active means well fitted inhibition curve with a large enough effect, not every such curve was filed as active; inconclusive means small, poorly fitted or top-dose-only effect, or another doubt; inactive means no such curve, though single readings can be large or run the other way;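 further: potency means the concentration at half of the fitted maximal effect; plate controls were no enzyme wells and a reference inhibitor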
Target sequence (P00352 whole entry, looked up): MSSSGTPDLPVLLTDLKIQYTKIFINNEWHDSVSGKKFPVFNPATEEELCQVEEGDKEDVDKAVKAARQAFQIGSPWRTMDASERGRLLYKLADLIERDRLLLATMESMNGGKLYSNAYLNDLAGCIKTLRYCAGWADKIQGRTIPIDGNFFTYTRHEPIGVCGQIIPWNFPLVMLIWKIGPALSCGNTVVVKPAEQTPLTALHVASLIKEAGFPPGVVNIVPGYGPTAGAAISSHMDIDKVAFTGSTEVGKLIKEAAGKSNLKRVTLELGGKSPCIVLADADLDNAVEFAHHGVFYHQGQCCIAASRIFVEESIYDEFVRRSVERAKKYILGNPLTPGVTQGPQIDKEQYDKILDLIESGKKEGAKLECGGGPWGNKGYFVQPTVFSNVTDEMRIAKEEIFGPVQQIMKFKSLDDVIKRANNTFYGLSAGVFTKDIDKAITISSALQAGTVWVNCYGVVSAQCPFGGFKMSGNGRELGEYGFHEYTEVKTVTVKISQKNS
IMPase inh: cell-permeable inhibitors of inositol monophosphatase (IMPase) | AID 901 | 120,000 tested, under 10 active | CHO-M1 cells, IP1 accumulation, HTRF TR-FRET ratio | inhibition (IP1 accumulation), % at 46.1 µM | P97697; active means well fitted curve in the direction sought with a large enough effect in the signal ratio, not every such curve was filed as active; inconclusive means small, poorly fitted or top-dose-only effect, or a change in a side signal; inactive means no such curve, though single readings can be large or run the other way; the % refers to the signal ratio;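 further: cells stimulated with carbachol in lithium chloride buffer; plate controls were DMSO basal wells for no effect and reference inhibitor wells for full effect; higher means more IMPase inhibition seen as more IP1 and lower FRET ratio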
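Cellular IMPase inhibition is scored as a rise in cytosolic IP1, detected by competitive TR-FRET between d2-labelled IP1 and a europium anti-IP1 antibody. M1-expressing CHO cells were stimulated with carbachol for 30 min at 37C, with lithium (50 mM LiCl) present in the buffer.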
Active calls of the source: *; ? = inconclusive; nt = no result given; [ ] = remark or other dose. This is a sample that favours compounds with a hit; in the whole collection about 11% have one here. Unless noted, the call rests on the fitted dose curve; in most records, active means well fitted curve in the direction sought with a large enough effect; inconclusive means small, poorly fitted or top-dose-only effect, or another doubt; inactive means no such curve, though single readings can be large; an effect the other way counts as inactive or inconclusive. Unless noted, on the % scale 0 is the no-effect control and ±100 the full control effect.

SMILES	HPGD block	ALOX12 inhib	IMPase Li cell	PNC inhibitor	ALDH1A1 inh	IMPase inh
Cc1ccc(-c2nc(CSCC(=O)N3CCN(C(=O)c4ccco4)CC3)c(C)o2)cc1	-15%	-3%	10%[38.3 µM]	13	22µM*	5
O=C1[C@H]2[C@H]3C=C[C@@H](C4[C@H]3[C@@H]3C(=O)N(CN5CCSCC5)C(=O)[C@H]43)[C@H]2C(=O)N1CN1CCSCC1 (stereo partly drawn)	-5%	nt	-6%	nt	-5%[13.5 µM]	nt
CC(=O)N(Cc1ccc(Br)cc1)c1cccc(C)c1C	nt	nt	13%	nt	?	nt
COc1ccc(Cl)cc1NC(=O)NC(C)C	nt	nt	1%	nt	-4%	nt
CC(/C=C/c1ccc(C)o1)=C\C(=O)O	-22%	1%	-1%[38.3 µM]	6	20µM*	-1
COc1ccccc1N1CCN(C(=O)/C=C/c2cccc([N+](=O)[O-])c2)CC1	nt	nt	nt	nt	14µM*	nt
COC(=O)[C@@H]1C[C@@]2(O)[C@H](O)[C@H](O)[C@H](O)C[C@H]2N1Cc1ccc(N2CCN(C)CC2)cc1	-17%	-1%	-5%	nt	22µM*	nt
Cc1ccc2c(c1)sc[n+]2Cc1ccccc1	20µM*	-24%	3%[38.3 µM]	6	?	6
Cc1cccc(Oc2coc3cc(OCC(=O)NC4CCCCC4)ccc3c2=O)c1	nt	nt	nt	nt	nt	3
CCC(C)(C)C	-19%	-3%	10%	nt	3%	nt
O=C(O)c1ccccc1-c1ccccc1C(=O)c1ccccc1	-10%	-1%[11.4 µM]	3%	nt	-9%[13.5 µM]	nt
COc1ccc(N(C(=O)c2ccccc2C)S(=O)(=O)c2ccc3c(c2)n(C)c(=O)n3C)cc1	nt	nt	nt	nt	nt	3
OCc1ccccc1O[C@H]1OC(CO)C(O)C(O)C1O (stereo partly drawn)	5%	0%	7%	nt	2%	nt
Cc1ccccc1NC(=O)c1ccc(S(=O)(=O)N(C)C)cc1	-3%	1%	-2%	-6	9%	0
COc1ccc(Br)cc1CNc1ccc2[nH]c(=O)[nH]c2c1	nt	nt	7%	nt	-1%	nt
COCCNc1nc(-c2ccc(OC)cc2)c(-c2ccc(OC)cc2)s1	nt	nt	22%	nt	28µM*	nt
CCNc1ccc(C(=O)OCC(=O)NCCN2C(=O)CSC2=O)cc1[N+](=O)[O-]	nt	nt	18%	nt	3.5µM*	nt
O=C(Cn1ncc2c(=O)oc3ccccc3c21)NCc1cccnc1	nt	nt	-3%	nt	7%	nt
c1cncc(-c2nccc(-n3ccnc3)n2)c1	-7%	-2%	4%	nt	17%	nt
O=C(/C(=C/O)N=Nc1ccccc1)c1ccc(Cl)cc1	nt	nt	25%	nt	?	nt
Cc1oc(-c2ccccc2Cl)nc1CSCC(=O)N1CCCC1	-16%	4%	12%	-109*	?	0
Oc1c(Cl)cc(Cl)cc1/C=N/c1nccs1	-23%	-23%	11%[38.3 µM]	2	14µM*	-8
CCCCCNCCCCC	-4%	-2%	9%	nt	?	nt
CC(C)c1cccc(C(C)C)c1NC1=NS(=O)(=O)c2ccccc21	nt	nt	nt	nt	nt	5
Cc1cccc(NCc2ccc(O)c3ncccc23)c1	nt	nt	13%	nt	2.8µM*	nt
SMILES	HPGD block	ALOX12 inhib	IMPase Li cell	PNC inhibitor	ALDH1A1 inh	IMPase inh
O=C(c1ccc(Cl)c(S(=O)(=O)N2CCCC2)c1)N1CCN(c2ccccn2)CC1	-3%	-3%	18%[38.3 µM]	17	-8%	-1
CNC(=O)c1ccc(NC(=O)COc2ccc(-c3nn(C)c(=O)c4ccccc34)cc2)cc1	nt	nt	nt	nt	nt	-1
N#Cc1cc2ccccc2nc1SCC(=O)Nc1ccc(S(=O)(=O)N2CCCC2)cc1	-13%	-8%	7%[38.3 µM]	12	10µM*	5
CCOC(=O)c1ccc(CC(=O)c2oc3cc(O)ccc3c2C)o1	?	-22%	-12%[38.3 µM]	16	?	-4
Cc1cccc(N2CC3=C(C2=O)C(c2ccccc2)NC(=O)N3C)c1 (stereo not drawn)	-7%	-3%	28%[38.3 µM]	-81*	-8%	4
CSc1nnc(CNC(=O)C23CC4CC(CC(C4)C2)C3)n1Cc1ccccc1	1%	0%	-2%	-115*	-10%	-5
COC(=O)c1ccccc1NC(=O)Cc1nc(-c2ccccc2)sc1-c1ccc(C)cc1	-24%	-8%	0%	-14	10µM*	8
O=c1c(-c2ccc(F)cc2)nc2cnc(N3CCOCC3)nc2n1C[C@H]1CCCO1	-24%	-1%	7%	nt	?	nt
COc1cc2c(cc1OC)C(CC#N)=NC(C)(C)C2	-11%	-4%	9%[38.3 µM]	25	2µM*	4
C[C@@H](O)C#C[Si](C)(C)c1ccccc1	3%	nt	5%	nt	-4%	nt
O=C(NCc1cccs1)c1csc2c1CCCCC2	22µM*	1%	5%[38.3 µM]	-19	?	1
Cc1sc2nc(CSCC(=O)N(CCC#N)c3ccccc3)[nH]c(=O)c2c1C	nt	nt	1%	nt	?	nt
Cc1cccc(NC(=S)/N=C(\N)Nc2nc(C)c3ccccc3n2)c1	-28%	7.9µM*	?	50	?	nt
COc1ccc(CCNC(=O)CSc2ccsc2[N+](=O)[O-])c(OC)c1	nt	nt	10%	nt	14µM*	nt
Cc1ccc(NC(=O)CSCC(N)=O)cc1C	-1%	-3%	3%[38.3 µM]	28	4%	-5
CCCOc1ccccc1C1Oc2nc(SC)nnc2-c2ccccc2N1C(C)=O (stereo not drawn)	nt	nt	nt	nt	nt	2
Cc1ccc(-c2nc3c(C)cccn3c2Nc2ccccc2C)s1	nt	nt	nt	nt	nt	-1
Cc1ccc(C(=O)n2nc(-c3ccco3)nc2N)cc1	?	0%	1%[38.3 µM]	?	?	1
CCCCn1nnc(NC(=S)NC(=O)c2cccs2)n1	nt	-15%	nt	22	20µM*	10
Cc1ccsc1/C=N/N1CCN(Cc2ccccc2)CC1	nt	nt	21%	nt	16µM*	nt
CC#CCN1c2ccccc2[C@]23C[C@@H](C(=O)OC)N(S(=O)(=O)c4ccc(C#N)cc4)C2=NC(C(=O)OC)=C(C(=O)OC)[C@H]13	-8%	-2%[11.4 µM]	-8%	nt	6%[13.5 µM]	nt
COc1ccc(NS(=O)(=O)c2cc(C(=O)O)ccc2C)cc1	-7%	2%	-5%[38.3 µM]	51	3%	-4
